According to PubChem BioAssay (NCATS):
Several values for one entry are separate records, joined by “and”; a condition that tells them apart may be missing. Equal values may be shown once. Results filed as inconclusive are left out. A call without a number means that no potency is given here. Activity calls are given as the source filed them. Unless noted, calls follow the shape of the dose curve; as a rule, active = well fitted curve in the direction sought with a large enough effect; inconclusive = small, poorly fitted or top-dose-only effect, or another doubt; inactive = no such curve, though single readings can be large; an effect the other way counts as inactive or inconclusive.

Assays:
[1] = Cell Viability - SK-N-SH (AID 435; calls by dose curve; also: potency is read from the fitted curve at half-maximal effect); conditions: SK-N-SH neuroblastoma cell viability qHTS
Procedure, shortened: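 SK-N-SH human neuroblastoma cells (1500/well) were exposed to compounds in complete medium for 40 h at 37 °C, and intracellular ATP was then measured by CellTiter-Glo luminescence. AC50 was taken from Hill fits, normalized to DMSO and 100 uM tamoxifen.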

[2] = Cell Viability - H-4-II-E (AID 543); conditions: H-4-II-E rat hepatoma viability; series mostly up to 92.2 µM; also: nearly all actives have a fitted effect of over 35% in size
Procedure, shortened: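 CellTiter-Glo luminescence (intracellular ATP) measured after 40 h compound exposure at 37 °C in H-4-II-E rat hepatoma cells seeded at 1500/well. Values are AC50s fitted with the standard Hill equation.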

[3] = Cell Viability - Renal Proximal Tubule (AID 545); conditions: renal proximal tubule cells viability, primary cells of rat origin; activity change, negative = cytotoxicity: at 91.7 µM (top of the series); also: nearly all actives have a fitted effect of over 40% in size
Procedure, shortened: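 Primary rat renal proximal tubule cells (1000/well) were treated with compounds for 40 hr at 37 °C in complete medium. Intracellular ATP was measured by CellTiter-Glo luminescence, and AC50 values came from Hill-equation fits of concentration-response data.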

[4] = Cell Viability - LYMP2-001 (AID 921); conditions: LYMP2-001 lymphoblastoid cell viability; series mostly up to 92.2 µM; also: nearly all actives have a fitted effect of over 70% in size
Procedure, shortened: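 Human lymphoblastoid cells (Coriell), 2500 per well, were preincubated 5 hr at 37 C, then exposed to compounds in complete medium for 24 hr at 37 C. Cellular ATP was read by CellTiter-Glo luminescence; AC50 from Hill fits of concentration-response data.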

[5] = MultiTox-Fluor Cytotoxicity Assay - LYMP1-001 - Live Cells (AID 947); conditions: LYMP1-001 lymphoblastoid cells, live-cell protease fluorescence viability; series mostly up to 92.2 µM
[6] = MultiTox-Fluor Cytotoxicity Assay - LYMP1-002 - Dead Cells (AID 960); conditions: LYMP1-002 lymphoblastoid cells, dead-cell protease fluorescence; series mostly up to 46.1 µM; also: nearly all actives have a fitted effect of over 60% in size
Procedure, shortened: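 Dead-cell fluorescence (Ex/Em 485/520) after 16 h compound exposure at 37 C of LYMP1-002 lymphoblastoid cells in complete medium; AC50 by Hill equation, with data scaled between DMSO and 15 uM tetraoctylammonium bromide.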

[7] = Cell Viability - LYMP2-005 (AID 967); conditions: LYMP2-005 lymphoblastoid cell viability; series mostly up to 92.2 µM
Procedure, shortened: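 CellTiter-Glo luminescence (cellular ATP) read-out; LYMP2-005 lymphoblastoid cells, 2500/well, 5 h pre-incubation, then 24 h compound exposure at 37 C in complete medium. Tetraoctylammonium bromide positive control; AC50 by standard Hill fit.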

[8] = Cell Viability - LYMP2-009 (AID 968); conditions: LYMP2-009 lymphoblastoid cell viability; series mostly up to 92.2 µM; also: nearly all actives have a fitted effect of over 55% in size
[9] = Cell Viability - LYMP2-015 (AID 971); conditions: LYMP2-015 lymphoblastoid cell viability; series mostly up to 92.2 µM; also: nearly all actives have a fitted effect of over 55% in size
Procedure, shortened: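 Cytotoxicity readout: decrease in intracellular ATP (CellTiter-Glo luminescence) in 2500 LYMP2-015 lymphoblastoid cells/well after 24 h compound exposure at 37 C. Concentration-response data fitted with the standard Hill equation to give AC50.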

[10] = Cell Viability - LYMP2-017 (AID 972); conditions: LYMP2-017 lymphoblastoid cell viability; series mostly up to 92.2 µM; also: nearly all actives have a fitted effect of over 55% in size
Procedure, shortened: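 CellTiter-Glo luminescence (cellular ATP, 30 min RT) measured cytotoxicity after 24 hr compound treatment at 37 C. Cells were a human lymphoblastoid line, LYMP2-017, plated at 2500/well and incubated 5 hr first; concentration-response fitted with Hill equation for AC50.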

[11] = Cell Viability - LYMP2-006 (AID 978); conditions: LYMP2-006 lymphoblastoid cell viability, qHTS; series mostly up to 92.2 µM; also: nearly all actives have a fitted effect of over 60% in size
Procedure, shortened: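 Human lymphoblastoid cells, 2500 per well, were preincubated 5 hr at 37 C, then exposed to compounds for 24 hr at 37 C in complete medium. Viability was read as intracellular ATP by CellTiter-Glo luminescence; AC50 from Hill-equation fits of qHTS concentration-response data.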

[12] = Cell Viability - LYMP2-010 (AID 981); conditions: LYMP2-010 lymphoblastoid cell viability, qHTS; series mostly up to 92.2 µM; also: nearly all actives have a fitted effect of over 55% in size
Procedure, shortened: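 CellTiter-Glo ATP luminescence measured cytotoxicity after 24 h compound exposure at 37 C. LYMP2-010 cells were seeded at 2500/well, with tetraoctylammonium bromide as control; concentration-response curves gave AC50 values by the Hill equation.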

[13] = qHTS assay for small molecule agonists of retinoid X receptor alpha signaling (AID 588544); conditions: HEK293T RXRa-UAS-bla, beta-lactamase reporter, 18 h; 530 nm emission
[14] = target: Thyroid hormone receptor beta (Homo sapiens) (UniProt P10828); experiment: qHTS assay for small molecule agonists of thyroid hormone receptor beta signaling (AID 588545; calls by dose curve); conditions: TR-UAS-bla GripTite HEK 293, beta-lactamase ratio, agonist mode, 18 h; series mostly up to 76.7 µM
Procedure, shortened: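 Agonist activity was read as beta-lactamase CCF4 fluorescence (405 ex, 460/530 em), scaled between DMSO (0%) and 10 nM T3 (100%), then Hill-fitted for EC50 and efficacy. HEK 293 TR-UAS-bla cells in 2% charcoal/dextran FBS medium were exposed 18 h at 37 C.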

[15] = target: Thyroid hormone receptor beta (Homo sapiens) (UniProt P10828); experiment: qHTS assay for small molecule antagonists of thyroid hormone receptor beta signaling (AID 588547; active = well fitted inhibition curve with a large enough effect in the signal ratio, with a control signal flat, not every such curve was filed as active; the % refers to the signal ratio;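 also: cells stimulated with 0.4 nM T3 agonist during compound exposure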); conditions: TR-UAS-bla HEK293, beta-lactamase ratio, antagonist mode, 18 h
Procedure, shortened: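 TR-UAS-bla GripTite HEK293 cells in 2% charcoal/dextran FBS medium; compounds 0.59 nM to 92 uM with T3 at 0.4nM final, 18 h at 37 C. Beta-lactamase read by CCF4 fluorescence (460/530 nm); Hill fits gave IC50 and efficacy.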

[16] = qHTS assay for small molecule disruptors of the mitochondrial membrane potential - 1 hr assay (AID 651754; calls by dose curve; also: nearly all actives have a fitted effect of over 35% in size; also: potency is read from the fitted curve at half-maximal effect); conditions: series mostly up to 92.2 µM
Procedure, shortened: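 Mitochondrial potential in living HepG2 cells after 1 hr compound treatment at 37C was read with Mito-MPS dye added for a further 30 min. Red aggregate and green monomer fluorescence were measured; loss of potential leaves dye as cytoplasmic monomers.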

[17] = qHTS assay for small molecule disruptors of the mitochondrial membrane potential - 5 hr assay (AID 651755; calls by dose curve; also: nearly all actives have a fitted effect of over 40% in size; also: potency is read from the fitted curve at half-maximal effect); conditions: JC-1-type ratio dye; series mostly up to 92.2 µM
Procedure, shortened: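 Read-out: ratiometric Mito-MPS fluorescence, green monomer (ex 490/em 535) vs red mitochondrial aggregate (ex 540/em 590). HepG2 cells treated 5 hr at 37C before 30 min dye loading.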

[18] = Cell Viability - N2a (AID 540); conditions: N2a mouse neuroblastoma cell viability; activity change, negative = cytotoxicity: at 92.2 µM (top of the series); also: nearly all actives have a fitted effect of over 45% in size
Procedure, shortened: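 CellTiter-Glo ATP luminescence, read 20 min after reagent at room temperature, reported viability following 40 h compound treatment at 37 °C. N2a mouse neuroblastoma cells seeded 1500/well; Hill equation gave AC50.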

[19] = qHTS assay for small molecule agonists of the antioxidant response element (ARE) signaling pathway measured by Nrf2-dependant transcriptional activity (AID 720636; active = well fitted curve in the direction sought with a large enough effect in the repeat runs; an effect the other way counts as inactive or inconclusive); conditions: ARE-luc HepG2, Nrf2 luciferase reporter, 16 h; series mostly up to 92.4 µM
Procedure, shortened: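 Quantitative HTS format in HepG2 cells stably expressing an ARE-luciferase reporter; 16 hr compound treatment at 37 C, luciferase signal detected with ONE-Glo.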

[20] = target: Nuclear receptor subfamily 1 group I member 2 (Rattus norvegicus) (UniProt Q9R1A7); experiment: qHTS assay for small molecule activators of the rat pregnane X receptor (rPXR) signaling pathway (AID 651751; call rule not given here); conditions: rPXR reporter cells, luciferase (One-Glo), 24 h
Nuclear receptor subfamily 1 group I member 2 (Rattus norvegicus), sequence (Q9R1A7 whole entry, looked up): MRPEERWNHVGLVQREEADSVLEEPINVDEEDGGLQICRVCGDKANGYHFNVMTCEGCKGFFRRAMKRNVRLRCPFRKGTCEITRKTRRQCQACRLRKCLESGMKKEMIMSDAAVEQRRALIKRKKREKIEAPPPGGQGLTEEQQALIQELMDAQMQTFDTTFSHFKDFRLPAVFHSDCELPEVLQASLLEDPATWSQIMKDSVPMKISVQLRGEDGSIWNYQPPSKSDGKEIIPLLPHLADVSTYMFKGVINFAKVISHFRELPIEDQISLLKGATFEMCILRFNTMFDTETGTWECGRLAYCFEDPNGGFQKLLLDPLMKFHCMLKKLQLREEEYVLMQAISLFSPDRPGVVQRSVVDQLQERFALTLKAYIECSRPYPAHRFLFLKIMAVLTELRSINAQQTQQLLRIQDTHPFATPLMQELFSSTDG

Thyroid hormone receptor beta (Homo sapiens), sequence (P10828 whole entry, looked up): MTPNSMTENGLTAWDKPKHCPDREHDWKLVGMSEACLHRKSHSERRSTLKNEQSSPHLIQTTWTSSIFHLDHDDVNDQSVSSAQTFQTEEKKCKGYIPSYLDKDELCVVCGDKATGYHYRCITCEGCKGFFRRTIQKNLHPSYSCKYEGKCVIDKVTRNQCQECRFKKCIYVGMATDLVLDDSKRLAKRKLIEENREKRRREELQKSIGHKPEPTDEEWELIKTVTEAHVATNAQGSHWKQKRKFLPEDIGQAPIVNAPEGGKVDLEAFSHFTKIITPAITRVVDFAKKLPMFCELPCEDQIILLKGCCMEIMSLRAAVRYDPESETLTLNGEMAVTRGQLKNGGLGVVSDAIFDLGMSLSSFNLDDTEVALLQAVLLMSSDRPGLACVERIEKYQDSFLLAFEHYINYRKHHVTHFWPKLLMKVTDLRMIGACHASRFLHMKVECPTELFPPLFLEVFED

Structure (SMILES) | Potency [1] | Potency [2] | Potency [3] | Potency [4] | Potency [5] | Potency [6] | Potency [7] | Potency [8] | Potency [9] | Potency [10] | Potency [11] | Potency [12] | max response [13] | Potency [14] | activity change % (negative = inhibition) [15] | Potency [16] | Potency [17] | activity change, negative = cytotoxicity [18] | Potency [19] | max response [20]
Nc1ccc(N=Nc2ccccc2)c(N)c1 | > 92 µM (inactive) | inactive | inactive | inactive | inactive | inactive | inactive | inactive | inactive | inactive | inactive | inactive | 0.404% | inactive | 1.36% (inactive) | 9.44 µM (active) | 10.6 µM (active) |  |  | 
Nc1ccc2c(c1)C(=O)c1ccccc1C2=O |  |  |  |  | inactive | inactive | inactive |  |  |  | inactive |  | 6.46% and 2.42% | inactive | -15.9% (inactive) | 1.33 µM (active) | 1.5 µM (active) | -27.2% (inactive) |  | 
Cc1cc(=O)oc2cc(O)cc(O)c12 | > 92 µM (inactive) | inactive | inactive | inactive | inactive | inactive | inactive | inactive | inactive | inactive | inactive | inactive |  | inactive |  |  |  | -0.482% (inactive) | inactive | -2.67% (inactive)
c1c[nH]cn1 | > 92 µM (inactive) | inactive | inactive | inactive |  | inactive | inactive | inactive | inactive | inactive | inactive | inactive | 1.75% | inactive | -11.5% (inactive) | inactive | inactive | -11.6% (inactive) | inactive | -3.01% (inactive)
O=c1[nH]ncc2ccccc12 | > 92 µM (inactive) | inactive | inactive | inactive | inactive | inactive | inactive | inactive | inactive | inactive | inactive | inactive | 10.5% | inactive | -18.2% (inactive) | inactive | inactive | -2.98% (inactive) | inactive | -3.03% (inactive)
Nc1ccc(-c2ccc(N)c(O)c2)cc1O | > 92 µM (inactive) |  | inactive |  | inactive | inactive |  |  |  |  | inactive |  |  |  | -12.5% (inactive) | inactive |  | -122% (active) | inactive | -1.46% (inactive)
O=[N+]([O-])c1ccccc1Nc1ccccc1 | > 92 µM (inactive) | inactive | inactive |  | inactive | inactive | inactive | inactive | inactive | inactive | inactive | inactive | -18.5% |  | 8.34% (inactive) |  | inactive | -9.33% (inactive) | inactive | -3.61% (inactive)
O=CC(=O)c1ccccc1 | > 92 µM (inactive) | inactive | inactive |  | inactive | inactive | inactive |  |  |  |  | inactive | -0.232% |  |  | inactive | inactive | 5.07% (inactive) | inactive | 11.8% (inactive)
Nc1cc(C(=O)O)c(O)c(S(=O)(=O)O)c1 | > 92 µM (inactive) | inactive | inactive | inactive | inactive | inactive | inactive | inactive | inactive | inactive | inactive | inactive | 11.2% | inactive | -10.1% (inactive) | inactive | inactive | -4.5% (inactive) | inactive | 1.39% (inactive)
Nc1cnn([C@@H]2O[C@H](CO)[C@@H](O)[C@H]2O)c(=O)n1 | > 92 µM (inactive) | inactive | inactive | inactive | inactive | inactive | inactive | inactive | inactive | inactive | inactive | inactive | 11.7% | inactive |  | inactive | inactive | 8.82% (inactive) | inactive | 3.54% (inactive)
O=C(Cl)c1ccc([N+](=O)[O-])cc1 |  | inactive | inactive | inactive | inactive | inactive |  | inactive | inactive | inactive | inactive | inactive | -12.7% | inactive | 12% (inactive) | inactive | inactive | 7.26% (inactive) | inactive | -6.29% (inactive)
CCOC(=O)C1OC1c1ccccc1 (configuration not stated) | > 92 µM (inactive) | inactive | inactive | inactive |  | inactive | inactive | inactive | inactive | inactive | inactive | inactive | 2.55% | inactive | 6.36% (inactive) | inactive | inactive | 0.144% (inactive) | inactive | 9.31% (inactive)
O=C(O)/C=C/c1ccc(/C=C/C(=O)O)cc1 | > 92 µM (inactive) | inactive | inactive | inactive | inactive | inactive | inactive | inactive | inactive | inactive | inactive | inactive | 9.62% |  | 2.91% (inactive) | inactive | inactive | -20.9% (inactive) | inactive | 0.0892% (inactive)
